From PubChem
Hits are enriched below; roughly 4.5% of the tested compounds scored in any of these assays.
TPT1 inh – Candida albicans TPT1 enzyme inhibitors, primary screen, biochemical, fluorescence polarization; recombinant caTPT1, FP RNA substrate dephosphorylation; inhibition, % at 5 µM; tRNA 2'-phosphotransferase TPT1 (Candida albicans SC5314); 300,000 tested, 0.81% active;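 active means inhibition above the mean of all tested compounds plus 3 SD, set per screening campaign, cut at about 24% in these data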;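 further: plate controls were DMSO alone for no effect and ferristatin control at 100 nM for full effect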
Rpn11 inh – Rpn11 (PSMD14) deubiquitinase inhibitors, primary screen, biochemical, fluorescence polarization, uHTS. human 26S proteasome, Ub4-pepOG fluorescence polarization; 20S core pre-blocked with epoxomicin. 360,000 tested, 0.59% active. inhibition, % at 20 µM. 26S proteasome non-ATPase regulatory subunit 14 (Homo sapiens), O00487;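 active means inhibition at 20 µM, scaled to each plate's controls, above about 33%, limit read from the data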
Target sequence (O00487 whole entry, looked up): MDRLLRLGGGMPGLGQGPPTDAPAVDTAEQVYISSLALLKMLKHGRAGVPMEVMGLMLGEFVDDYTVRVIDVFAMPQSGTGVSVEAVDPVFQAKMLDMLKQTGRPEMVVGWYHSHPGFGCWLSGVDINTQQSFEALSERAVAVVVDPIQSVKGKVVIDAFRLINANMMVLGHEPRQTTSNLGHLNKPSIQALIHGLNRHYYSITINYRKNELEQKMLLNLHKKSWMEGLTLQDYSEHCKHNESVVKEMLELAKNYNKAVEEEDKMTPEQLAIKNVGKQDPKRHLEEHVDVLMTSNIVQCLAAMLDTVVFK
GRIN3A LBD mod – binders of NR3A ligand-binding domain, primary screen, biophysical, differential scanning fluorimetry, uHTS; NR3A LBD differential scanning fluorimetry, Tm shift; 0% = protein alone, 100% = glycine-bound protein; Tm shift relative to glycine control, % at 25 µM; Glutamate receptor ionotropic, NMDA 3A (GRIN3A) ligand-binding domain; 340,000 tested, 2.5% active; AID 1259313, 2017;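 active means melting temperature shift of at least 10% of the positive control shift, at one fixed dose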
dFosB activator – activators of delta FosB homodimer, primary screen, biochemical, fluorescence polarization, TAMRA-CDK5 oligo, single point; Protein FosB (Mus musculus), P13346; purified delta FosB; percent of positive-control signal above neutral wells; activation, % at 25 µM; 340,000 tested, 0.99% active; AID 493131, 2011;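 active means mean activation above about 17%, with every replicate also reaching it, limit read from the data, passing the limit was not always enough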
EBNA-1 inh – EBNA-1 DNA-binding inhibitors, primary screen, biochemical, fluorescence polarization. inhibition, % at 14.8 µM. 300,000 tested, 0.34% active. AID 1950, 2009; in the data active means inhibition above about 28%
ZTA counter – blocks Epstein-Barr virus ZTA, an EBNA-1 counter-screen. P03206. ZTA-DNA binding, fluorescence polarization. inhibition, % at 11 µM. 320,000 tested, 0.15% active; in the data active means inhibition above about 33%
Target sequence (P03206 whole entry, looked up): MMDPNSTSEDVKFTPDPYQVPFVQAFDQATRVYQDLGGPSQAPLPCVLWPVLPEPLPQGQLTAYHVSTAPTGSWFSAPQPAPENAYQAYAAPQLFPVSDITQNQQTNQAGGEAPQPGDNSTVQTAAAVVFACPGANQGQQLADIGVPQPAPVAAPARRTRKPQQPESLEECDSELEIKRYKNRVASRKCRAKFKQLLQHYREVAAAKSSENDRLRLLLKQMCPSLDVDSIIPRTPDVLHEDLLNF
Starred values were filed as active, the others as inactive.

CSC(C(=O)c1cc2ccccc2o1)c1ccccc1 (stereo not given) was read as TPT1 inh -1.1, Rpn11 inh -2.0, GRIN3A LBD mod -0.8, dFosB activator 1.0, EBNA-1 inh 11.3 and ZTA counter -10.2.
For COc1cccc(-c2nn(-c3ccc(C)cc3)cc2C(=O)N(C)CC(=O)Nc2cccc(F)c2)c1 the results were Rpn11 inh 7.5, GRIN3A LBD mod 13.1*, dFosB activator -7.9 and ZTA counter -12.4.
COc1ccccc1/C=C/C(=O)OCC(=O)c1c[nH]c2ccccc12 was read as Rpn11 inh 12.4, GRIN3A LBD mod 11.4*, dFosB activator -8.7 and ZTA counter -2.9.
CCCCOc1ccc(C(=O)N2CCN(c3ncccn3)CC2)cc1 was read as TPT1 inh -3.2, Rpn11 inh -2.6, GRIN3A LBD mod -0.9, dFosB activator -1.7, EBNA-1 inh 0.7 and ZTA counter 3.1.
Screening COC(=O)CSc1ncnc2scc(-c3ccccc3)c12 returned TPT1 inh -2.3, Rpn11 inh -3.1, GRIN3A LBD mod -2.5, dFosB activator -5.7, EBNA-1 inh -5.7 and ZTA counter -4.9.
`CC(C)(C)c1ccc(CC(=O)N2CCC2(C)C(=O)Nc2cnc3ccccc3c2)cc1` (stereo not given) gave Rpn11 inh 2.0.
For Cc1c(C#N)c(N)nc2c3c(sc12)NC(=O)CC3c1ccc(Cl)cc1 (stereo not given) the results were TPT1 inh 1.7, Rpn11 inh -1.9, GRIN3A LBD mod 13.5*, dFosB activator 2.0, EBNA-1 inh -1.4 and ZTA counter 0.9.
For COc1ccccc1NC(=S)N(Cc1ccccc1)Cc1ccccn1 the results were TPT1 inh 1.9, Rpn11 inh 2.5, GRIN3A LBD mod 13.4*, dFosB activator -6.5, EBNA-1 inh -0.1 and ZTA counter 6.7.
CSc1ccccc1NC(=O)C1CCCN(S(C)(=O)=O)C1 (stereo not given) was read as TPT1 inh -1.6, Rpn11 inh 0.5, GRIN3A LBD mod 1.4, dFosB activator 5.2, EBNA-1 inh 14.0 and ZTA counter 19.6.
Screening C/C(=N\Nc1cccc([N+](=O)[O-])c1)c1cc2ccccc2o1 returned TPT1 inh -0.7, Rpn11 inh 2.6, GRIN3A LBD mod 29.3*, dFosB activator -4.4, EBNA-1 inh -12.2 and ZTA counter -1.9.
Screening COc1ccc(CCN=C(N)NS(=O)(=O)c2cc(F)ccc2OC)cc1 returned TPT1 inh -1.8, Rpn11 inh -0.6, GRIN3A LBD mod 0.7, dFosB activator -5.5, EBNA-1 inh -9.1 and ZTA counter -12.7.
CCOC(=O)c1sc(NC(=O)CCN2C(=O)C3CCCCC3C2=O)cc1C (stereo not given) was read as Rpn11 inh -1.0, GRIN3A LBD mod 3.6, dFosB activator -6.2 and ZTA counter -4.1.
CCOC(=O)c1ccc(NC(=O)Cn2c(C)nc3c(sc(=S)n3CC)c2=O)cc1 was read as TPT1 inh -1.9, Rpn11 inh 2.9, GRIN3A LBD mod -1.1, dFosB activator 11.6, EBNA-1 inh -1.3 and ZTA counter 3.0.
For COc1cccc(NC(=O)CSc2nnc(NC(=O)C3CC3)s2)c1 the results were TPT1 inh -5.1, Rpn11 inh 1.9, GRIN3A LBD mod 31.0*, dFosB activator 1.6, EBNA-1 inh 0.8 and ZTA counter -4.1.
For C#CCOCCOCCOCCNc1nc(N2CCOCC2)nc(N2CCN(C(=O)[C@H](C)n3cc(CCC(=O)O)nn3)CC2)n1 the results were Rpn11 inh -9.7, GRIN3A LBD mod 5.3 and dFosB activator 5.2.
Screening COc1cc(OC)nc(Nc2nc(C(N)Cc3ccc(F)cc3)cs2)n1 (stereo not given) returned Rpn11 inh 4.5.
For CC(C)=CCC/C(C)=C/Cc1c(O)ccc(C(=O)/C=C/c2ccc(O)cc2)c1O the results were TPT1 inh -1.7, Rpn11 inh 14.0, GRIN3A LBD mod 29.0*, dFosB activator 0.9, EBNA-1 inh 0.6 and ZTA counter 21.8.
Screening O=C(CCN1C(=O)/C(=C/c2ccc(F)cc2)SC1=S)Nc1cc([N+](=O)[O-])ccc1O returned TPT1 inh -2.4, Rpn11 inh 6.2, GRIN3A LBD mod 17.9*, dFosB activator -4.1, EBNA-1 inh 7.9 and ZTA counter -3.7.
Cc1c(N2C(=O)CSC2c2ccccc2)c(=O)n(-c2ccccc2)n1C (stereo not given) was read as TPT1 inh -1.3, Rpn11 inh -3.4, GRIN3A LBD mod -0.3, dFosB activator 2.6, EBNA-1 inh -10.6 and ZTA counter 5.6.
CC1(C(=O)NCc2cccc3ccccc23)CCN1Cc1cc2ccccc2o1 (stereo not given) was read as Rpn11 inh -0.6.
`CCOc1ccc(/C=N/NC(=O)c2[nH]c3ccc(C)cc3c2C)cc1` gave Rpn11 inh 4.9, GRIN3A LBD mod 26.2* and dFosB activator -4.0.
Cc1c(C(=O)Nc2ccc(C(F)(F)F)cc2)sc2ncn(CC(=O)N3CCN(c4ccccn4)CC3)c(=O)c12 was read as TPT1 inh 3.5, Rpn11 inh 21.0, GRIN3A LBD mod 22.6*, dFosB activator 10.1, EBNA-1 inh -14.6 and ZTA counter 2.9.
C=CCOc1ccc(Br)cc1CNCC was read as TPT1 inh -1.5, Rpn11 inh -1.6, GRIN3A LBD mod -2.6, dFosB activator -11.0, EBNA-1 inh 2.9 and ZTA counter -20.9.
`COc1cc(NC(=O)c2cc3cccc(OC)c3o2)cc(C(=O)Nc2cccc(C(F)(F)F)c2)c1` gave TPT1 inh 2.0, Rpn11 inh 19.9, GRIN3A LBD mod 11.7*, dFosB activator -4.2, EBNA-1 inh -0.1 and ZTA counter -8.2.
`Cc1ccsc1C(=O)Nc1ccc(OCc2ccccc2)cc1` gave TPT1 inh -0.4, Rpn11 inh -7.2, GRIN3A LBD mod 18.3*, dFosB activator -4.4, EBNA-1 inh 20.4 and ZTA counter 18.0.
For O=C(/C=C/Nc1ccc(F)cc1)c1ccco1 the results were TPT1 inh 1.8, Rpn11 inh -0.9, GRIN3A LBD mod 14.6*, dFosB activator 0.9, EBNA-1 inh -2.1 and ZTA counter 4.3.
